Screens as filed in PubChem BioAssay.
Only some compounds are listed: those with a hit (about 1.1% of all), similar ones and a draw of the others.
CtBP-E1A inh = qHTS Assay for Inhibitors of the CtBP/E1A Interaction; AlphaScreen GST-E1A/His-CtBP binding, 1536-well; hits give low values; CtBP / adenovirus E1A interaction (AlphaScreen); 340,000 compounds, 0.49% hits; activity change, % (concentration not given with the values); AID 651724, 2012; in the data active = activity change below about -65%; inconclusive = mostly about -30% to -63%
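GST-E1A and His-tagged CtBP (125 nM each as 5X stock) were preincubated with pin-transferred compound for 2 h at 37 °C in the dark, then glutathione donor and nickel acceptor beads were added for 1 h before AlphaScreen reading.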
Six1-Eya2 inh = qHTS Assay for Inhibitors of the Six1/Eya2 Interaction | Homeobox protein SIX1 (Homo sapiens) + Protein phosphatase EYA2 (Homo sapiens), … | AlphaScreen GST-Six1/His-Eya2 binding, biochemical; hits give low values | activity change, % (concentration not given with the values) | 360,000 compounds, 0.56% hits | AID 651725, 2012; in the data active = activity change below about -65%; inconclusive = mostly about -30% to -63%
Target sequence (O00167 whole entry, looked up): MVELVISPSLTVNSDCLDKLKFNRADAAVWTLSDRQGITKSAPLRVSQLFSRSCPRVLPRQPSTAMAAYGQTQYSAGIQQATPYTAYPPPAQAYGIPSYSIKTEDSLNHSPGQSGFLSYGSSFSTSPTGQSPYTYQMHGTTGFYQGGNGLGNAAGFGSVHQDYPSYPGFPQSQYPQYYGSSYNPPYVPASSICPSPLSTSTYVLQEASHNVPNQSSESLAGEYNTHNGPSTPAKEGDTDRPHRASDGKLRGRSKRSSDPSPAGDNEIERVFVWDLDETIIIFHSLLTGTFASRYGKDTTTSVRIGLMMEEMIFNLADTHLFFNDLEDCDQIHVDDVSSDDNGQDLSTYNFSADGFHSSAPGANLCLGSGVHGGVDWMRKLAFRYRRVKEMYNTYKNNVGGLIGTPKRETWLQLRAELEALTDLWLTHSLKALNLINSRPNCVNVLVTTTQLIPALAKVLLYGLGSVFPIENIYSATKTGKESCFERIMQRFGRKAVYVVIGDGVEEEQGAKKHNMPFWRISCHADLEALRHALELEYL
Target sequence (Q15475 whole entry, looked up): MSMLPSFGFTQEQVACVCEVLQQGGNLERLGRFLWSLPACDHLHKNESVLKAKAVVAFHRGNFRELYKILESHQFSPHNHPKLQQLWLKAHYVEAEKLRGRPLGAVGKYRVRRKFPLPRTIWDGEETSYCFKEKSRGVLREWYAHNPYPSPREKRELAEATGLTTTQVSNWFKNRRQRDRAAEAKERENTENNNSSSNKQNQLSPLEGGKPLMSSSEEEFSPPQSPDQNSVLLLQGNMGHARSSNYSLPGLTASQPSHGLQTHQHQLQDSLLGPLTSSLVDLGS
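AlphaScreen luminescence read after one hour at 37 °C in darkness. Pin-transferred compounds met GST-Six1 and His-Eya2 protein (5X stock 250 nM/500 nM) plus glutathione donor and Ni-chelate acceptor beads (5X, 50 ug/mL).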
uPA surface inh = qHTS for Inhibitors of Cell Surface uPA Generation | Potency, µM (doses to about 38.3 µM), usual class: inhibitors | 330,000 compounds, 0.31% hits | cell surface uPA generation assay, qHTS; active = well fitted inhibition curve with a large enough effect; inconclusive = small, poorly fitted or top-dose-only effect; inactive = no such curve, though single readings can be large or run the other way; tested in mouse RAW 264.7 cells; note: nearly all actives have a fitted effect of over 55% in size
MBNL1 CUG block = qHTS Assay for Inhibitors of MBNL1-poly(CUG) RNA binding; Muscleblind-like protein 1 (Homo sapiens), Q9NR56; TR-FRET MBNL1-His/biotin-(CUG)12 binding, 665/545 ratio; Potency, µM (highest dose often 57.5 µM), usual class: inhibitors; 280,000 compounds, 0.036% hits; active = well fitted inhibition curve with a large enough effect in the signal ratio, with a control signal flat, not every such curve was filed as active; inconclusive = small, poorly fitted or top-dose-only effect, or effect the other way, or a change in a side signal; inactive = no such curve, though single readings can be large or run the other way; the % refers to the signal ratio
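TR-FRET readout: Ex 340 nm, 665/545 nm emission ratio, normalized to buffer-only (basal) and MBNL1-(CUG)12 controls. Complex of MBNL1-His with Biotin-(CUG)12, compounds 92 nM–58 uM, incubated 60 min at room temperature.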
Mito fusion yeast = qHTS Assay for Small Molecule Inhibitors of Mitochondrial Division or Activators of Mitochondrial Fusion. S. cerevisiae fusion-defective mutant growth rescue, CellTiterGlo 48 h. Potency, µM (highest dose often 46.1 µM), actives largely listed as activators. 320,000 compounds, 0.23% hits. AID 485298, 2010; note: nearly all actives have a fitted effect of over 45% in size
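Temperature-sensitive fusion-defective S. cerevisiae (e.g. fzo1-1, mgm1-5) were grown with compound in YPEG medium (3% ethanol, 3% glycerol) for 48 hours at 37C. Growth rescue was measured as viability by CellTiterGlo luminescence after 10 minutes at ambient.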
MBNL1 TRFRET = qHTS Assay for Inhibitors of MBNL1-poly(CUG) RNA binding: Initial hit validation from the primary screen. TR-FRET MBNL1-His / biotin-(CUG)12 binding, 60 min. 140 compounds, 50% hits. shares compounds with MBNL1 CUG block. Potency, µM (highest dose often 57.6 µM), actives largely listed as inhibitors. AID 493199, 2011
MBNL1 AlphaScrn = qHTS Assay for Inhibitors of MBNL1-poly(CUG) RNA binding: Initial hit validation in AlphaScreen assay for MBNL1-(CUG)12 binding. Potency, µM (doses to about 57.7 µM), most hits filed as inhibitors. AlphaScreen MBNL1-His / biotin-(CUG)12 binding. AID 493205, 2011. 140 compounds, 30% hits. shares compounds with MBNL1 CUG block
Of the large screens only hits and unclear results are named; the others gave an inactive call (follow-up assays come after a bar, where shown); ! = a repeat was not active. Unless noted, calls come from the whole dose curve; as a rule, active = well fitted curve in the direction sought with a large enough effect; inconclusive = small, poorly fitted or top-dose-only effect, or another doubt; inactive = no such curve, though single readings can be large; an effect the other way counts as inactive or inconclusive.

O=C1N[C@@H](Cc2c[nH]c3ccccc23)COC(=O)[C@@H](Cc2ccc(F)cc2)CC/C=C/C[C@@H]1CC(=O)N(CCO)Cc1ccccc1	uPA surface inh inconclusive (no result: MBNL1 CUG block, Mito fusion yeast)
C[C@]12CC[C@H]3[C@@H](CCC4=CC(=O)CC[C@@]43C)[C@@H]1CC[C@@H]2C(=O)CO	uPA surface inh 4µM
O=C(Nc1ccc(S(=O)(=O)Nc2ccccc2)cc1)c1ccc(CN2CCOCC2)cc1	uPA surface inh inconclusive
Cc1c(N=Cc2c(O)n(Cc3ccccc3)c(=O)[nH]c2=O)c(=O)n(-c2ccccc2)n1C	none
CC(C)C(=O)Nc1ccc([N+](=O)[O-])c(C(F)(F)F)c1	MBNL1 CUG block inconclusive, Mito fusion yeast 15µM!
CC(=O)c1sc(NC(=O)CCS(=O)(=O)c2ccc(C)cc2)nc1C	uPA surface inh 11µM (no result: MBNL1 CUG block)
COc1cc2c(cc1O)CC[C@@H]1[C@@H]2CC[C@]2(C)[C@@H](O)CC[C@@H]12	uPA surface inh inconclusive, Mito fusion yeast 21µM!
CSc1ccc(C(=O)C2CCCN(C(=O)CCc3c(C)nn(C)c3C)C2)cc1 (stereo unspecified)	uPA surface inh inconclusive (no result: MBNL1 CUG block, Mito fusion yeast)
O=C(NCc1ccco1)c1cccc2c1C(=O)c1ccc(/C=C/c3ccccc3)cc1S2(=O)=O	uPA surface inh inconclusive (no result: MBNL1 CUG block, Mito fusion yeast)
O=C(N/N=C/c1c(O)n(C2CCCCC2)c(=S)[nH]c1=O)c1ccccc1	none
Nc1ccc2ccc3cccc[n+]3c2c1	MBNL1 CUG block inconclusive
O=C(C/C=N\OCc1ccc([N+](=O)[O-])cc1)Nc1ccc(F)cc1F	MBNL1 CUG block inconclusive
Cc1ccc(N)c(C)c1	none (no result: MBNL1 CUG block)
CN(C)c1nc(C=C(C#N)C#N)c(Cl)n1-c1ccc(F)cc1	uPA surface inh inconclusive
Cc1nc2ccccc2c(=O)n1/N=C/c1cc(Br)cc(Br)c1O	CtBP-E1A inh -78, Six1-Eya2 inh -66 (no result: MBNL1 CUG block, Mito fusion yeast)
O=C(N/N=C/C1C(=O)NC(=S)N(c2ccccc2)C1=O)c1cc(Br)c(O)c(Br)c1 (stereo unspecified)	CtBP-E1A inh -92, Six1-Eya2 inh -93
COc1ccc(N(CC(=O)Nc2ccccc2C(F)(F)F)C2=NC3CS(=O)(=O)CC3S2)cc1 (stereo unspecified)	uPA surface inh inconclusive
COc1ccc(-c2ccccc2[C@H]2[C@@H]3C=CC[C@@H](C)[C@@H]3C(=O)N2Cc2ccccc2)cc1	uPA surface inh inconclusive (no result: MBNL1 CUG block, Mito fusion yeast)
COc1ccc(-c2csc(NC(=O)C3CCN(C(=O)c4ccc(F)cc4)CC3)n2)cc1OC	uPA surface inh inconclusive
CN(C)[C@@H]1C(=O)C(C(N)=O)=C(O)[C@@]2(O)C(=O)C3=C(O)c4c(O)cccc4[C@@](C)(O)C3[C@H](O)C12 (stereo partly specified)	CtBP-E1A inh -67 (no result: MBNL1 CUG block)
C[n+]1c(-c2ccccc2)c2cc(N)ccc2c2ccc(N)cc21	CtBP-E1A inh inconclusive, uPA surface inh 7.1µM, MBNL1 CUG block inconclusive
CC12CCC(=O)C=C1CCC1C2CCC2(C)C(O)CCC12 (stereo unspecified)	none
CC(=O)O[C@H]1CC[C@@]2(C)C(=CC[C@@H]3[C@@H]2CC[C@]2(C)C(=O)CC[C@@H]32)C1	Mito fusion yeast 14µM (no result: MBNL1 CUG block)
CN(C)[C@@H]1C(=O)C(C(N)=O)=C(O)[C@@]2(O)C(=O)C3=C(O)c4c(O)ccc(Cl)c4[C@@](C)(O)C3C[C@@H]12 (stereo partly specified)	none
Cc1c(N=Nc2c(O)n(Cc3ccccc3)c(=O)[nH]c2=O)c(=O)n(-c2ccccc2)n1C	CtBP-E1A inh -72, Six1-Eya2 inh -89, uPA surface inh inconclusive, MBNL1 CUG block inconclusive
Cc1ccc(N=Nc2cc(C)ccc2N)cc1	CtBP-E1A inh -80, Six1-Eya2 inh inconclusive, MBNL1 CUG block inconclusive
O=C(CNC(=O)c1ccc(Br)cc1)Nc1ccc(Br)cc1C(=O)c1ccccc1	Mito fusion yeast 18µM (no result: CtBP-E1A inh)
C=C1[C@@H](O)[C@H](Cc2ccccc2)N(Cc2ccccc2Br)S1(=O)=O	uPA surface inh 10µM (no result: MBNL1 CUG block, Mito fusion yeast)
Cn1cc([N+](=O)[O-])c(C(=O)Nc2ccc3c(C(F)(F)F)cc(=O)oc3c2)n1	MBNL1 CUG block inconclusive
O=C1c2ccccc2-c2cccc3cccc1c23	uPA surface inh 8.9µM (no result: MBNL1 CUG block, Mito fusion yeast)
CC(O)C(C)OC(=O)[C@@H]1C[C@@H]2c3cccc4c3c(cn4C(C)C)C[C@H]2N(C)C1 (stereo partly specified)	none (no result: CtBP-E1A inh, Six1-Eya2 inh, uPA surface inh, MBNL1 CUG block, Mito fusion yeast) | MBNL1 TRFRET inconclusive | MBNL1 AlphaScrn inactive
